Records with an inconclusive call do not appear. A call without a number means that no potency is given here. Active and inactive are the calls of the source. Unless noted, calls come from the whole dose curve.
What was measured:
[1] = Natriuretic polypeptide receptor (hNpr1) antagonism - Pilot counterscreen GloSensor control cell line (AID 1347045); note: potency is the fitted concentration of half-maximal effect
How it was run: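 Cells were first seeded and incubated overnight at 37C, then loaded with 2% GloSensor substrate for 2 h. Compounds were added for 30 min at room temperature, followed by a baseline read, 50 uM SNP and a final read after 20 min.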

[2] = target: Atrial natriuretic peptide receptor 1 (Homo sapiens) (UniProt P16066); assay: Natriuretic polypeptide receptor (hNpr1) antagonism - Pilot screen (AID 1347049);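 note: HEK293 cells with hNpr1 and GloSensor cGMP luciferase stimulated by 0.1 nM hNppA; agonist-evoked cGMP luminescence read 20 min after hNppA addition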; note: potency is the fitted concentration of half-maximal effect
Chain of Atrial natriuretic peptide receptor 1 (Homo sapiens) (P16066 whole entry, looked up): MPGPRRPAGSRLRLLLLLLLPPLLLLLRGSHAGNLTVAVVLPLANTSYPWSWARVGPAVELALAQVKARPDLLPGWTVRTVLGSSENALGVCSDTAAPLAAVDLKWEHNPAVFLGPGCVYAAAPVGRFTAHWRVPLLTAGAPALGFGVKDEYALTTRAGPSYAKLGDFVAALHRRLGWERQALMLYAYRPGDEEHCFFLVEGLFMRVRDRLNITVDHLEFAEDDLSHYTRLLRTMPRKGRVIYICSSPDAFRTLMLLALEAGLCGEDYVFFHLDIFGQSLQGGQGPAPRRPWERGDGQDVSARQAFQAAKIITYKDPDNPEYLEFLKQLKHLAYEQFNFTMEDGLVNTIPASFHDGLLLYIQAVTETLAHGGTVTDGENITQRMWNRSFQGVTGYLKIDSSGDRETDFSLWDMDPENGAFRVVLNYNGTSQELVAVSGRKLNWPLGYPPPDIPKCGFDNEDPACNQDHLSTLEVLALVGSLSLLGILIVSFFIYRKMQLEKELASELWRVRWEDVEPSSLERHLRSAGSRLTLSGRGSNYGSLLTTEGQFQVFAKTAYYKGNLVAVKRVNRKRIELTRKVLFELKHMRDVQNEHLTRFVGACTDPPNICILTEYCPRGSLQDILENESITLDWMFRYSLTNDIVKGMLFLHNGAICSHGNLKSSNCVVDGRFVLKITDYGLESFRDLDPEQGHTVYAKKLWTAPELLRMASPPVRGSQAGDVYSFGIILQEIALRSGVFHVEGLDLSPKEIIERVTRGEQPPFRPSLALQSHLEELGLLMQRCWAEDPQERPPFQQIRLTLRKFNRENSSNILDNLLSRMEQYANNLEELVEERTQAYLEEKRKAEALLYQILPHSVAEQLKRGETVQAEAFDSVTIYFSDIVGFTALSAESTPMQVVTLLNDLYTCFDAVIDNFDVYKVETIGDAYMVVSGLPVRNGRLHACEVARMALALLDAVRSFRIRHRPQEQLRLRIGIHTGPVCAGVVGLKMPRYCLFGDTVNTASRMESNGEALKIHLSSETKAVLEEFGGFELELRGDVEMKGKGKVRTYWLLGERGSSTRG
How it was run: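 Receptor antagonism read as cGMP-dependent luminescence in hNpr1/pGS-40F HEK293 cells: pre-read after 30 min compound exposure, post-read 20 min after hNppA agonist at 0.1 nM final, all at room temperature, protected from light; A-71915 titration as control.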

[3] = target: Atrial natriuretic peptide receptor 2 (Homo sapiens) (UniProt P20594); assay: Natriuretic polypeptide receptor (hNpr2) antagonism - Pilot subtype selectivity assay (AID 1347050); note: potency is the fitted concentration of half-maximal effect
Chain of Atrial natriuretic peptide receptor 2 (Homo sapiens) (P20594 whole entry, looked up): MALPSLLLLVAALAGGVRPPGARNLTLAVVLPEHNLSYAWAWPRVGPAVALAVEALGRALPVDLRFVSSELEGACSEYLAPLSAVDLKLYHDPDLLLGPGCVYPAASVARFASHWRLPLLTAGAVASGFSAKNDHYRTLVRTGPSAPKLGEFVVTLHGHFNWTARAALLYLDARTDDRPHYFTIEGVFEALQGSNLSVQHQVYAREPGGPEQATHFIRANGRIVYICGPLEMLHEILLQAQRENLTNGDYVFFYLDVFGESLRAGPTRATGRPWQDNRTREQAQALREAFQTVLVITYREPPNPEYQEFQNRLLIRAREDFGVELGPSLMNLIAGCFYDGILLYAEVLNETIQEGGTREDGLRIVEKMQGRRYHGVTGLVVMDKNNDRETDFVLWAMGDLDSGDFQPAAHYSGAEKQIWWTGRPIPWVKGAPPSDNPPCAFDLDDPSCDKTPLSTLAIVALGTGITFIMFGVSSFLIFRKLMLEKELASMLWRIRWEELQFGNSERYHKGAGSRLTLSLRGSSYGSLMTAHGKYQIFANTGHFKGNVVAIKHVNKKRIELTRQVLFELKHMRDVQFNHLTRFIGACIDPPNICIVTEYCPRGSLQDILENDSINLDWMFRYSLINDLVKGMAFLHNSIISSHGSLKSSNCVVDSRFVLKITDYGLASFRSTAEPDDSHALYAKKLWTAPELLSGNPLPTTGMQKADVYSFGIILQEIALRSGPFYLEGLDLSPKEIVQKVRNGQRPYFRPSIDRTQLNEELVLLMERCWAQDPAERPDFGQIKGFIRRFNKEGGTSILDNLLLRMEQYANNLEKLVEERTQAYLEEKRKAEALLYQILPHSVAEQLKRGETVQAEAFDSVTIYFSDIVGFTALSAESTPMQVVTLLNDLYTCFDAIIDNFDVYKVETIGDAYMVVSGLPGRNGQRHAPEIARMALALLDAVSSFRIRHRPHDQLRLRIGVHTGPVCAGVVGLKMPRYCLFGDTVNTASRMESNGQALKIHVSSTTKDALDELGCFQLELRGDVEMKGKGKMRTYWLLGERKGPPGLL
How it was run: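 Antagonist mode: compounds (LOPAC1280, seven 1:5 dilutions) added 30 min before 1 nM hNppC stimulation of hNpr2-HEK293 cGMP-sensor cells; luminescence read before and 20 min after agonist at ambient temperature.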

[4] = NS1 protein of Zika virus - qHTS assay to identify small molecule inhibitors in human HEK 293 cells (AID 1347053; active = well fitted inhibition curve with a large enough effect; note: series mostly up to about 46 µM; nearly all actives have a fitted effect of over 55% in size)
How it was run: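 Read-out is a two-antibody TR-FRET for ZIKV NS1, normalized between uninfected cells and infected cells. Compound added 1 h before MR766 infection at MOI 0.5; human HEK 293 cells incubated 24 h, 37 C.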

[5] = target: T1, Tyrosine-protein phosphatase non-receptor type substrate 1 (Homo sapiens) + Leukocyte surface antigen CD47 (Homo sapiens) (UniProt P78324+Q08722); assay: CD47-SIRPalpha protein protein interaction - LANCE assay qHTS validation (AID 1347057; active = well fitted curve in the direction sought with a large enough effect in the signal ratio, with a control signal flat, not every such curve was filed as active; the % refers to the signal ratio; note: series mostly up to about 38 µM)
T1 sequence (P78324 whole entry, looked up, the tested form may be a part): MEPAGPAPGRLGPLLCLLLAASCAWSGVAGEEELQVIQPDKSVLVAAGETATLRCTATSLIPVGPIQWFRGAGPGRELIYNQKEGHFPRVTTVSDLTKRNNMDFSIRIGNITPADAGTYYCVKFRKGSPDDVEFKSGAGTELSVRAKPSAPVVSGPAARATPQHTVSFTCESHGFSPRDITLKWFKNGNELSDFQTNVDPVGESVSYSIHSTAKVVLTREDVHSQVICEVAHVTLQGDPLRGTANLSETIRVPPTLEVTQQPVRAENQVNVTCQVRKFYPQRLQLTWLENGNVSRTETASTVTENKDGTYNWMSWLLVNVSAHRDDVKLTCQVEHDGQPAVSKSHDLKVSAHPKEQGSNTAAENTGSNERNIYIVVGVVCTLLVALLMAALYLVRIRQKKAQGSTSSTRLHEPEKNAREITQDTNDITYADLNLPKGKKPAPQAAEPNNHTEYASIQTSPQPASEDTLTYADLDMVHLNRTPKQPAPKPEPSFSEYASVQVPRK
T1 sequence (Q08722 whole entry, looked up, the tested form may be a part): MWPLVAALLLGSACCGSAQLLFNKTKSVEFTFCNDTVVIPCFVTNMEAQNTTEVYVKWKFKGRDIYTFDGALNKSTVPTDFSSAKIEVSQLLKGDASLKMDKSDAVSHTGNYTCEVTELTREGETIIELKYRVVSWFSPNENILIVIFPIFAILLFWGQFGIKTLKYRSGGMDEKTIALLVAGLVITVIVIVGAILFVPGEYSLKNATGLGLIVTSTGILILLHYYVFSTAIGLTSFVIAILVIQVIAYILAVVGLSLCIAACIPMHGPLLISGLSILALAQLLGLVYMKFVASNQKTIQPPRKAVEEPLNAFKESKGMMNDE
How it was run: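 Inhibition of soluble CD47/SIRPalpha ectodomain association by titrated compounds, measured as 665/615 nm time-resolved FRET ratio after sequential 30 min room-temperature incubations.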

[6] = target: T1, Tyrosine-protein phosphatase non-receptor type substrate 1 (Homo sapiens) + Leukocyte surface antigen CD47 (Homo sapiens); assay: CD47-SIRPalpha protein protein interaction - HTRF assay qHTS validation (AID 1347058; active = well fitted curve in the direction sought with a large enough effect in the signal ratio, not every such curve was filed as active; the % refers to the signal ratio; note: series mostly up to about 38 µM)
How it was run: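 Soluble extracellular domains (6His-CD47, Avi-tag-biotinylated SIRPalpha) in PBS pH 7.4 with 0.05% IGEPAL CA-630. Compounds were preincubated 30 min at RT with CD47 and anti-His-Eu, then SIRPalpha and SAV-XL665 were added. TR-FRET 665/615 ratio.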

| SMILES | Potency [1] | Potency [2] | Potency [3] | outcome [4] | Potency [5] | outcome [6] |
| --- | --- | --- | --- | --- | --- | --- |
| CCCN1CCC[C@@H](c2cccc(O)c2)C1 | inactive | inactive | inactive | inactive | inactive | inactive |
| C[N+]1(C)CCN(c2ccccc2)CC1 | inactive | inactive | inactive | inactive | – | inactive |
| CC(N)Cc1c[nH]c2ccc(OCc3cccs3)cc12 (stereo not given) | inactive | inactive | inactive | inactive | inactive | inactive |
| COc1ccc(OC)c(C(O)C(C)N)c1 (stereo not given) | inactive | inactive | inactive | inactive | inactive | inactive |
| NNC(=O)c1ccc(O)cc1 | inactive | inactive | inactive | – | inactive | – |
| Cc1c2ccncc2c(C)c2c1[nH]c1ccccc12 | inactive | 10.7 µM (active) | 5.21 µM (active) | – | inactive | – |
| CCN1C[C@@]2(COC)C3[C@@H](OC)C4[C@@H]1C3([C@@H]1C[C@]3(O)[C@H](OC(=O)c5ccccc5)[C@@H]1[C@]4(OC(C)=O)[C@@H](O)[C@@H]3OC)[C@H](OC)C[C@H]2O | inactive | inactive | inactive | inactive | inactive | inactive |
| C[N+](C)(C)CCOC(=O)CBr | inactive | inactive | inactive | inactive | inactive | inactive |
| CC(C)(C)c1o[nH]c(=O)c1CC(N)C(=O)O (stereo not given) | inactive | inactive | inactive | inactive | inactive | inactive |
| NC(=O)c1ccc(OCC(O)CN2CC=C(c3ccc(F)cc3)CC2)cc1 (stereo not given) | inactive | inactive | inactive | inactive | inactive | inactive |
| O=C(O)c1cc[c]([Hg][Cl])cc1 | inactive | – | inactive | – | – | – |
| N#CCCN | inactive | inactive | inactive | inactive | inactive | inactive |
| COc1cc(CC(C)N)c(OC)cc1I (stereo not given) | inactive | – | inactive | – | – | – |
| CC(Cc1ccc(OCC(=O)O)cc1)NCC(O)c1cccc(Cl)c1 (stereo not given) | inactive | inactive | inactive | inactive | inactive | inactive |
| NCC(O)c1cc(O)c(O)cc1F (stereo not given) | inactive | inactive | inactive | inactive | inactive | inactive |
| OCc1cnc[nH]1 | inactive | inactive | inactive | inactive | inactive | inactive |
| CC(C)(C)OC(=O)NC1[C@H]2CNC[C@@H]12 (stereo not given in full) | – | – | – | inactive | inactive | inactive |
| Oc1ccc2c3c1O[C@H]1c4oc5ccccc5c4C[C@@]4(O)C(C2)N(CC2CC2)CCC314 (stereo not given in full) | – | inactive | inactive | – | inactive | inactive |

| SMILES | Potency [1] | Potency [2] | Potency [3] | outcome [4] | Potency [5] | outcome [6] |
| --- | --- | --- | --- | --- | --- | --- |
| CO[C@H]1CC=C2CCN3CCC4=C(CC(=O)OC4)[C@]23C1 | – | inactive | inactive | inactive | inactive | – |
| CNc1ccc2oc(C[C@H]3O[C@@]4(CC[C@H]3C)O[C@H]([C@H](C)C(=O)c3ccc[nH]3)[C@H](C)C[C@H]4C)nc2c1C(=O)O | – | inactive | inactive | – | inactive | inactive |
| Oc1ccc2c3c1O[C@H]1c4[nH]c5ccccc5c4C[C@@]4(O)C(C2)N(CC2CC2)CCC314 (stereo not given in full) | – | inactive | inactive | inactive | inactive | inactive |
| CC1(C(=O)O)C2CCC(O2)C1(C)C(=O)O (stereo not given) | – | inactive | inactive | – | inactive | inactive |
| Cc1o[nH]c(=O)c1CC(N)C(=O)O (stereo not given) | – | inactive | inactive | inactive | inactive | – |
| C#CCN[C@H](C)Cc1ccccc1 | inactive | – | inactive | inactive | inactive | inactive |
| C[C@H](N)Cc1cccc(C(F)(F)F)c1 | – | inactive | – | inactive | inactive | inactive |
| CCCCCCCCCCCCCC(=O)O[C@@H]1[C@@H](C)[C@@]2(O)[C@@H](C=C(CO)C[C@@]3(O)C(=O)C(C)=C[C@@H]23)C2C(C)(C)[C@@]21OC(C)=O (stereo not given in full) | inactive | – | 0.0066 µM (active) | – | inactive | – |
| C[N+](C)(C)CC#CCOC(=O)Nc1cccc(Cl)c1 | inactive | – | inactive | inactive | inactive | inactive |
| CCCN1CCc2cc(O)cc3c2[C@H]1Cc1ccc(O)c(O)c1-3 | – | inactive | inactive | inactive | – | – |
| CC(=O)c1c(O)c(C)c(O)c(Cc2c(O)c3c(c(C(=O)/C=C/c4ccccc4)c2O)OC(C)(C)C=C3)c1O | – | inactive | – | – | inactive | – |
| O=C(NC1CN2CCC1CC2)c1cc2ccoc2cn1 (stereo not given) | – | – | – | inactive | inactive | inactive |
| C=CCN1CCC23c4c5ccc(O)c4O[C@H]2C(=O)CC[C@@]3(O)C1C5 (stereo not given in full) | – | inactive | inactive | inactive | inactive | – |
| NC(=O)COc1c(F)cc(SCCNS(=O)(=O)c2ccccc2)cc1F | – | inactive | inactive | inactive | inactive | – |
| Nc1cc2c(ncn2CCOCP(=O)(O)O)c(=O)[nH]1 | – | – | – | inactive | inactive | inactive |
| [Cl-].[Cl][Pt].[NH2-].[NH2-].c1ccncc1 | – | – | – | inactive | – | – |
| Ic1ccccc1CNC1C2CCN(CC2)C1C(c1ccccc1)c1ccccc1 (stereo not given) | 13.1 µM (active) | – | – | – | inactive | – |

— PubChem BioAssay (NCATS)
